Reference: PubChem BioAssay (NCATS)
Results filed as inconclusive are left out. Activity calls are given as the source filed them. Calls follow the shape of the dose curve; as a rule, active = well fitted cell-killing curve with a large enough effect; inconclusive = small, poorly fitted or top-dose-only effect, or effect the other way; inactive = no such curve, though single readings can be large or run the other way.

Assay: Quantitative High-Throughput drug screen in 47 multiple myeloma cell lines against the NCATS MIPE library collection: MMM1_PLB cell viability assay (AID 1918976); also: nearly all actives have a fitted effect of over 35% in size
Settings: MMM1 myeloma cells viability, CellTiter-Glo, 48 h; series mostly up to 45.8 µM
From the text: PI: Beverly A. Mock Ph.D.
Laboratory of Cancer Biology and Genetics,
Center for Cancer Research, National Cancer Institute,
National Institute of Health, Bethesda, Maryland
Drug resistance and disease progression are common in multiple myeloma (MM) patients, underscoring the need for new therapeutic combinations. […] We hypothesized that effective combinations would reduce MYC expression and enhance p16 activity. […] These preclinical data identify potentially useful drug combinations for evaluation in drug-resistant MM and reveal potential mechanisms of combined drug sensitivity.
Described herein is the primary MIPE qHTS used to cherrypick compounds. Validated compounds were then further tested for potential synergistic activiy.
[1] Peat TJ, Gaikwad SM, Dubois W, Gyabaah-Kessie N, Zhang S, Gorjifard S, Phyo Z, Andres M, Hughitt VK, Simpson RM, Miller MA, Girvin AT, Taylor A, Williams D, D'Antonio N, Zhang Y, Rajagopalan A, Flietner E, Wilson K, Zhang X, Shinn P, Klumpp-Thomas C, McKnight C, Itkin Z, Chen L, Kazandijian D, Zhang J, Michalowski AM, Simmons JK, Keats J, Thomas CJ, Mock BA. Drug combinations identified by high-throughput screening promote cell cycle transition and upregulate Smad pathways in myeloma. Cancer Lett. 2023 Aug 1;568:216284. doi: 10.1016/j.canlet.2023.216284. Epub 2023 Jun 24. PMID: 37356470; PMCID: PMC10408729.
SEQUENCE No. (e.g., 1, 2, 3, etc.); […] (e.g., Cells, Incubation, Reagent, etc.); VALUE and DESCRIPTION.
1; Cells; 5 uL; white, solid bottom 1536-well Greiner assay plate.
2; Compounds; 23 nL; Kalypsis pin tool (Wako USA) equipped with a 1536-well pin head to transfer to the assay plates.
3; Incubation; 48 hours; 37C incubation.
4; Reagent;5uL; CellTiter Glo (Promega).
5; Detector; 425V; Luminescence; Viewlux PerkinElmer.
NOTES (numbers refer to Sequence numbers above)
1. The cell-based screening methods employed in this study were like those previously published. Briefly, the corresponding myeloma cell lines were screened in 1,536-well plates with 500 cells, 5-uL per well for inhibition of cell viability (assessed by measuring ATP levels with CellTiterGlo).
2. NCATS MIPE 4.0 library of approved and investigational drugs were added using the Kalypsis pin tool. Wells treated with DMSO only for 100% viability and media only for 0% viability were used as controls.
3. The assay plates were covered and incubated for 48 hours in a 37C, 5% CO2 incubator with controlled humidity.
4. After 48 hours, CellTilter-GloTM luminescent substrate mix (Promega) reagent was added to the assay plate and plates we incubated for 5 min at room temperature.
5. Signal was measured as median relative luminescence units on a ViewLux (PerkinElmer) multiplate reader.
[1] Heske CM, Davis MI, Baumgart JT, Wilson K, Gormally MV, Chen L, Zhang X, Ceribelli M, Duveau DY, Guha R, Ferrer M, Arnaldez FI, Ji J, Tran HL, Zhang Y, Mendoza A, Helman LJ, Thomas CJ. Matrix Screen Identifies Synergistic Combination of PARP Inhibitors and Nicotinamide Phosphoribosyltransferase (NAMPT) Inhibitors in Ewing Sarcoma. Clin Cancer Res. 2017 Dec 1;23(23):7301-7311. doi: 10.1158/1078-0432.CCR-17-1121. Epub 2017 Sep 12. PMID: 28899971; PMCID: PMC6636827.
Potency is read from the fitted curve at half-maximal effect.

SMILES	Potency
O=C(Nc1nc2cccc(-c3ccc(CN4CCS(=O)(=O)CC4)cc3)n2n1)C1CC1	9.35 µM (active)
C=C1C(=CC=C2CCCC3(C)[C@@H]([C@H](C)C=CC=CC(O)(CC)CC)CC[C@@H]23)C[C@@H](O)C[C@@H]1O (stereo not given in full)	20.9 µM (active)
CC(C)c1cc(-c2n[nH]c(=O)n2-c2ccc3c(ccn3C)c2)c(O)cc1O	0.0743 µM (active)
CC(C)C[C@H](NC(=O)CNC(=O)c1cc(Cl)ccc1Cl)B(O)O	9.35 µM (active)
CC[C@@H]1C(=O)N(C)c2cnc(Nc3ccc(C(=O)NC4CCN(C)CC4)cc3OC)nc2N1C1CCCC1	13.2 µM (active)
Cc1cn2c(-c3cn[nH]c3)cnc2c(Nc2ccc(C(=O)N3CCNCC3)cc2F)n1	14.8 µM (active)
Cc1cnc(Nc2ccc(F)cc2Cl)nc1-c1c[nH]c(C(=O)N[C@H](CO)c2cccc(Cl)c2)c1	16.6 µM (active)
Nc1nc(Nc2ccc(S(N)(=O)=O)cc2)nn1C(=O)c1c(F)cccc1F	10.5 µM (active)
Cc1cccc(C=NNc2cc(N3CCOCC3)nc(OCCc3ccccn3)n2)c1	16.6 µM (active)
COc1cc(=C2C=c3ccccc3=N2)[nH]c1=Cc1[nH]c(C)cc1C	2.09 µM (active)
CN(c1ncccc1CNc1nc(Nc2ccc3c(c2)CC(=O)N3)ncc1C(F)(F)F)S(C)(=O)=O	7.43 µM (active)
CN1CCN(c2ccc3nc(-c4c(N)c5c(F)cccc5[nH]c4=O)[nH]c3c2)CC1	20.9 µM (active)
CN(C)CC=CC(=O)Nc1cc2c(Nc3ccc(F)c(Cl)c3)ncnc2cc1O[C@H]1CCOC1	20.9 µM (active)
CCCCOc1c(C(=O)c2c(F)cc(C)cc2F)cnc2n[nH]cc12	5.26 µM (active)
CC(C)CC(=O)Nc1n[nH]c2c1CN(C(=O)C1CCN(C)CC1)C2(C)C	4.69 µM (active)
Cn1cc(-c2[nH]c3cc(NC(=O)[C@H](N)C4CCCCC4)cc4c3c2C=NNC4=O)cn1	1.32 µM (active)
COCCn1c2c([n+](Cc3cnccn3)c1C)C(=O)c1ccccc1C2=O	0.0166 µM (active)
CCCCc1nc2cc(C=CC(=O)NO)ccc2n1CCN(CC)CC	0.418 µM (active)
Cc1cc(N2CCOCC2)cc2[nH]c(-c3c(NC[C@@H](O)c4cccc(Cl)c4)cc[nH]c3=O)nc12	0.166 µM (active)
Cc1ccc(S(=O)(=O)Nc2cc(Cl)ccc2C(=O)Nc2nc(-c3ccccc3)cs2)cc1	7.43 µM (active)

SMILES	Potency
CNC(=O)c1nn(C)c2c1C(C)(C)Cc1cnc(Nc3ccc(N4CCN(C)CC4)cc3)nc1-2	11.8 µM (active)
CCc1c2c(nc3ccc(O)cc13)-c1cc3c(c(=O)n1C2)COC(=O)[C@]3(O)CC	0.833 µM (active)
CC(C)c1noc(N2CCC(COc3ccc(-c4ccc(S(C)(=O)=O)cc4)nc3)CC2)n1	9.35 µM (active)
Cc1ccc(C(N)=O)cc1Nc1nccc(-c2cn(C(C)C)c3cnccc23)n1	16.6 µM (active)
Cc1nc2cnc3ccc(C#Cc4cccnc4)cc3c2n1-c1ccc(C(C)(C)C#N)cc1	0.148 µM (active)
COc1cccc2nc(-c3cccs3)nc(NN3C(=O)C=C(C)C3=O)c12	5.9 µM (active)
CCC(=C(c1ccccc1)c1ccc(OCCN(C)C)cc1)c1ccccc1	23.5 µM (active)
Cc1cc(CN2CCN(c3c(Br)cnc4nc(-c5ccc(N6CCN(C)CC6)cc5)[nH]c34)CC2)no1	23.5 µM (active)
CCN1CCN(CC(=O)Nc2ccc(-c3cccc4c(=O)cc(N5CCOCC5)oc34)c3sc4ccccc4c23)CC1	2.35 µM (active)
COc1ccc(C(=O)CC2(O)C(=O)Nc3c(Cl)ccc(Cl)c32)cc1 (stereo not given)	14.8 µM (active)
O=C(CCCCCCC(=O)Nc1ccc([C@H]2O[C@@H](CSc3nc(-c4ccccc4)c(-c4ccccc4)o3)C[C@@H](c3ccc(CO)cc3)O2)cc1)NO	13.2 µM (active)
O=C(Nc1cn[nH]c1-c1nc2ccc(CN3CCOCC3)cc2[nH]1)NC1CC1	5.9 µM (active)
Nc1ncnc2c1c(-c1cccc(OCc3ccccc3)c1)cn2C1CC(CN2CCCC2)C1 (stereo not given)	1.05 µM (active)
Cc1cn(-c2cc(NC(=O)c3ccc(C)c(Nc4nccc(-c5cccnc5)n4)c3)cc(C(F)(F)F)c2)cn1	11.8 µM (active)
COC(=O)c1ccc2c(C(=Nc3ccc(N(C)C(=O)CN4CCN(C)CC4)cc3)c3ccccc3)c(O)[nH]c2c1	7.43 µM (active)
CC1(C)O[C@@H]2C[C@@H]3[C@H]4C[C@@H](F)C5=CC(=O)C=C[C@]5(C)[C@@]4(F)[C@@H](O)C[C@]3(C)[C@]2(C(=O)CO)O1	0.0105 µM (active)
CC(C)(C)c1cnc(CSc2cnc(NC(=O)C3CCNCC3)s2)o1	0.105 µM (active)
O=C(NCCCNc1nc(Nc2cccc(NC(=O)N3CCCC3)c2)ncc1I)c1cccs1	23.5 µM (active)
CC(=O)SC[C@@H](C)C(=O)N1CCC[C@H]1C(=O)N[C@@H](Cc1ccccc1)C(=O)O	1.87 µM (active)
OCc1ccc(-c2ccc(-c3ccc(CO)s3)o2)s1	3.72 µM (active)
